High-throughput results deposited in PubChem BioAssay by The Scripps Research Institute Molecular Screening Center.
PME-1 primary: PME-1 inhibitors via competitive probe labeling, primary screen, biochemical, fluorescence polarization, FP-Rh probe, HTS; Protein phosphatase methylesterase 1 (Homo sapiens), Q9Y570; recombinant PME-1; inhibition, % at 5.9 µM; 320,000 compounds, 0.53% hits; AID 2130, 2009;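 active = inhibition above the campaign mean of all compounds plus 3 SD, cut at about 26% in these data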;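 note: competitive labeling of PME-1 active site by serine hydrolase directed probe; inhibitors block probe labeling so polarization falls and inhibition rises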
LYPLA2 inh: LYPLA2 inhibitors, primary screen, counter-screen for PME1 inhibitor project, biochemical, fluorescence polarization, FP-Rh probe ABPP; inhibition, % at 5.9 µM; AID 2177, 2009; recombinant LYPLA2; 320,000 compounds, 0.38% hits;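 active = inhibition above the screen-wide mean plus 3 SD, limit set per campaign, cut at about 26% in these data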
Target sequence (O95372 whole entry, looked up): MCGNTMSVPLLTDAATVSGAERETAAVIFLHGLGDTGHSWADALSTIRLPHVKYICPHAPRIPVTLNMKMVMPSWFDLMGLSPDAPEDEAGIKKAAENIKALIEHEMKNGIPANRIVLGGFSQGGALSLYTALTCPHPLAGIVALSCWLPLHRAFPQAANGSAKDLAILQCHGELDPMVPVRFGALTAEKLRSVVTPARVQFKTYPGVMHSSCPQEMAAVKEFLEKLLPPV
GSTO1 inh: inhibitors of recombinant GSTO1, primary screen, counter-screen for RBBP9 inhibitor project, biochemical, fluorescence polarization; activity-based probe fluorescence polarization; inhibition, % at 5.96 µM; 300,000 compounds, 1.1% hits;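 active = inhibition above the campaign mean inhibition plus 3 SD, cut at about 35% in these data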
Target sequence (P78417 whole entry, looked up): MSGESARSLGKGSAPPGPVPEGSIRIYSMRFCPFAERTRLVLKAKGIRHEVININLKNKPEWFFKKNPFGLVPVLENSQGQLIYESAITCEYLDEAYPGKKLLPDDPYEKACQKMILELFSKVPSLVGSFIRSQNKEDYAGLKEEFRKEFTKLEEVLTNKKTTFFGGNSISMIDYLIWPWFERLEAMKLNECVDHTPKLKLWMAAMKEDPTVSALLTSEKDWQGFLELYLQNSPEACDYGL
LYPLA1 inh: LYPLA1 inhibitors, primary screen, counter-screen for PME1 inhibitor project, biochemical, fluorescence polarization, FP-Rh probe ABPP. recombinant LYPLA1. inhibition, % at 5.9 µM. 320,000 compounds, 0.16% hits. AID 2174, 2009;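 active = inhibition above the mean of all tested compounds plus 3 SD, set per campaign, cut at about 14% in these data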;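 note: inhibitors block serine hydrolase probe labeling of LYPLA1 so polarization falls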
Target sequence (O75608 whole entry, looked up): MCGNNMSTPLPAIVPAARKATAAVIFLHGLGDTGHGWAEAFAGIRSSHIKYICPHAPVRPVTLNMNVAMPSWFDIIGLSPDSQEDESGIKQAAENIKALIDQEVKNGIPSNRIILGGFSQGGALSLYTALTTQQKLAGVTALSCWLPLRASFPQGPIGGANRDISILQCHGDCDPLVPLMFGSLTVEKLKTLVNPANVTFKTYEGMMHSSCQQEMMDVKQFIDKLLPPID
Fam108B inh: mouse Fam108B serine hydrolase inhibitors, primary screen, counter-screen for RBBP9 inhibitor project, biochemical, fluorescence polarization | recombinant Fam108B, FP-Rh probe fluorescence polarization | inhibition, % at 9.51 µM | 300,000 compounds, 0.33% hits | AID 1947, 2009;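 active = inhibition above the screen mean inhibition plus 3 SD, computed separately per campaign, cut at about 18% in these data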;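 note: inhibitors lower polarization as less probe binds the enzyme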
PAD4 inh: human PAD4 inhibitors, primary screen, biochemical, fluorescence polarization, 1536-well format; 330,000 compounds, 0.41% hits; inhibition, % at 6.36 µM; recombinant PAD4, RCA probe fluorescence polarization;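 active = percent inhibition above a cutoff equal to the mean of all tested compounds plus 3 SD, cut at about 15% in these data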
GSTO1 confirm: GSTO1 inhibitor hit confirmation, counter-screen for RBBP9 inhibitor project, biochemical, fluorescence polarization, triplicate; recombinant GSTO1, probe fluorescence polarization; inhibition, % at 5.96 µM; 2,400 compounds, 54% hits; shares compounds with GSTO1 inh;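 active = inhibition above the primary screen's cutoff, its mean inhibition plus 3 SD, cut at about 35% in these data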;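 note: loss of polarization as inhibitors block binding of rhodamine sulfonate ester activity probe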
LYPLA1 confirm: LYPLA1 inhibitors, retest, confirmation, counter-screen for PME1 inhibitor project, biochemical, fluorescence polarization, FP-Rh probe ABPP | shares compounds with LYPLA1 inh | recombinant LYPLA1 | inhibition, % at 5.9 µM | 480 compounds, 69% hits | AID 2233, 2010;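 active = mean inhibition across replicates above the hit cutoff set in the primary screen, cut at about 15% in these data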;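 note: loss of FP-Rh probe labeling of LYPLA1 seen as lower polarization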
LYPLA2 conf: LYPLA2 inhibitors, retest, confirmation, counter-screen for PME1 inhibitor project, biochemical, fluorescence polarization, FP-Rh probe ABPP; 1,100 compounds, 72% hits; shares compounds with LYPLA2 inh; inhibition, % at 5.9 µM; recombinant LYPLA2;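 active = mean inhibition across replicates above the hit cutoff set in the primary screen, cut at about 26% in these data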;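 note: blocked labeling of the enzyme by serine hydrolase FP-Rh probe lowers polarization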
PAD4 FP conf: human PAD4 inhibitors, confirmation, biochemical, fluorescence polarization; shares compounds with PAD4 inh; recombinant PAD4, RCA probe fluorescence polarization; inhibition, % at 6.36 µM; 1,200 compounds, 28% hits;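 active = mean inhibition across replicates above the hit cutoff set by the earlier primary screen, cut at about 15% in these data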;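 note: inhibitors block active-site labeling by the probe so polarization falls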
Each line names hits and unclear results; the compound was inactive in the other large screens (follow-up assays come after a bar, where shown). Hits are enriched below; roughly 1.8% of the tested compounds scored in any of these assays.

CC(C)CCn1c(=O)c2ccccc2n2c(CN3CCCC3)nnc12	none
Nc1ccc2c(c1)C(=O)C(=O)c1ccccc1-2	PME-1 primary 38, LYPLA2 inh 95, GSTO1 inh 94, LYPLA1 inh 87, Fam108B inh 66, PAD4 inh 82 | GSTO1 confirm 94 | LYPLA1 confirm 81 | LYPLA2 conf 92 | PAD4 FP conf 73
COc1cc(/C=C2\C(=O)N(c3ccc(NC(C)=O)cc3)N=C2c2ccccc2)ccc1O	GSTO1 inh 76, PAD4 inh 62 | GSTO1 confirm inactive | PAD4 FP conf inactive
Cc1ccc(C(=O)N[C@H](C(=O)Nc2sccc2C(N)=O)C(C)C)cc1	none
O=C(O)CCCCCCCCCCCNC(=O)NC12CC3CC(CC(C3)C1)C2	none (no result: GSTO1 inh, Fam108B inh)
Cc1ccccc1-c1cc2c(nn1)-c1ccccc1C2=O	GSTO1 inh 75, PAD4 inh 58 | GSTO1 confirm 70 | PAD4 FP conf inactive
O=c1[nH]c(Nc2ccccc2)cc2cc(Br)ccc12	GSTO1 inh 58, PAD4 inh 64 | GSTO1 confirm inactive | PAD4 FP conf inactive
CSCCC(NC(=O)c1ccccc1Cl)C(=O)N1CCCCC1 (stereo unspecified)	none (no result: GSTO1 inh, Fam108B inh)
COC(CNC(=O)c1ccc2c3c(onc13)-c1ccccc1C2=O)OC	none
C(=Nc1cccc2c(N=Cc3ccco3)cccc12)c1ccco1	GSTO1 inh 40, PAD4 inh 62 | GSTO1 confirm inactive | PAD4 FP conf inactive
CCCNC1=C(N(C(C)=O)c2cccc(F)c2)C(=O)c2ccccc2C1=O	GSTO1 inh 55, PAD4 inh 18 | GSTO1 confirm 41 | PAD4 FP conf inactive
Nc1cccc(N2C(=O)c3cccc4c(N)ccc(c34)C2=O)c1	none
CC(C)(C)OC(=O)N1CCC(c2c(C(=O)NCC3CCN(C4CCCC4)C3)cnn2-c2cccc(Cl)c2)CC1 (stereo unspecified)	none
COc1ccccc1N1CCN(CC(=O)Nc2ccc(S(=O)(=O)N3CCCCCC3)cc2)CC1	none (no result: GSTO1 inh, Fam108B inh)
CCCC(=Nc1ccc(N)cc1)C1=C(O)C(C(=O)OC)C(C)(C)CC1=O (stereo unspecified)	PME-1 primary 34, LYPLA2 inh 28, GSTO1 inh 88, LYPLA1 inh 15, PAD4 inh 67 | GSTO1 confirm inactive | LYPLA1 confirm inactive | LYPLA2 conf inactive | PAD4 FP conf inactive
COc1ccc(NC(=O)C(=O)NCC2CCCN2S(=O)(=O)c2cccs2)cc1 (stereo unspecified)	none
CCN1c2ccccc2N(C)C1(C)c1ccccc1 (stereo unspecified)	GSTO1 inh 55, PAD4 inh 20 | GSTO1 confirm 37 | PAD4 FP conf inactive
N#CC1(NC(=O)COC(=O)c2cccc(-n3cnnn3)c2)CCCCC1	none
Cc1cc(=O)n(-c2ccc(O)cc2)[nH]1	GSTO1 inh 73, PAD4 inh 61 | GSTO1 confirm inactive | PAD4 FP conf inactive
COc1ccc(S(=O)(=O)Nc2cc(SCC(=O)O)c(O)c3ccccc23)cc1	LYPLA2 inh 28, GSTO1 inh 81, PAD4 inh 35 | GSTO1 confirm 54 | LYPLA2 conf 28 | PAD4 FP conf inactive
CC(C)CCn1c(N)c(S(=O)(=O)c2cccs2)c2nc3ccccc3nc21	GSTO1 inh 57, PAD4 inh 63 | GSTO1 confirm inactive | PAD4 FP conf inactive
Oc1oc(-c2ccccc2Br)nc1C=Nc1ccc(Br)cn1	none
CCOc1ccc2noc3c2c1C(=O)c1ccccc1-3	GSTO1 inh 40, LYPLA1 inh 20, PAD4 inh 135 | GSTO1 confirm inactive | LYPLA1 confirm inactive | PAD4 FP conf 131
S=C(Nc1ccc2nsnc2c1)N1CCCCCC1	GSTO1 inh 77, PAD4 inh 50 | GSTO1 confirm 79 | PAD4 FP conf inactive
O=S(=O)(Nc1ccc(O)c2ccccc12)c1cccs1	GSTO1 inh 64, PAD4 inh 21 | GSTO1 confirm inactive | PAD4 FP conf inactive
COc1cccc(/C=N/Nc2nnc(C)n2N)c1O	GSTO1 inh 41, PAD4 inh 39 | GSTO1 confirm inactive | PAD4 FP conf inactive
O=C1c2ccccc2C(=O)c2[nH]c(=O)[nH]c21	GSTO1 inh 64, PAD4 inh 17 | GSTO1 confirm 62 | PAD4 FP conf inactive
CC1(C)Cc2c(sc(NC(=O)C(=O)NCCCN3CCOCC3)c2C#N)CO1	none
COc1ccccc1Nc1cc2cc(Br)ccc2c(=O)[nH]1	GSTO1 inh 42, PAD4 inh 34 | GSTO1 confirm inactive | PAD4 FP conf inactive
COc1ccc(Br)cc1CNc1ccc(O)cc1	PME-1 primary 29, GSTO1 inh 86, PAD4 inh 28 | GSTO1 confirm inactive | PAD4 FP conf inactive
Cc1cccc(N2CCN(CC(=O)Nc3ccc(S(=O)(=O)N4CCOCC4)cc3)CC2)c1C	none
COCCN(C(=O)COC(=O)CSc1ccc2ccccc2c1)c1c(N)n(Cc2ccccc2)c(=O)[nH]c1=O	none
Oc1ccccc1N=N/C(=N/Nc1ccccc1O)c1ccccc1	none
CCCCN(C(=O)c1cccc(N2C(=O)c3ccccc3C2=O)c1)c1c(N)n(CC(C)C)c(=O)[nH]c1=O	none (no result: GSTO1 inh, Fam108B inh)
Cc1ccc(NC(=O)/C(C#N)=N/Nc2ccc(C(=O)O)cc2)c(C)c1	none
Cc1cccc(NC(=O)CCC2CCN(C(=O)C3CC=CCC3)CC2)c1 (stereo unspecified)	none
